FBA Mtb inh = Mtb FBA enzyme inhibitors, primary screen, biochemical, fluorescence, strain H37Rv | Fructose-bisphosphate aldolase (Mycobacterium tuberculosis (strain ATCC 25618 / H37Rv)), … | purified M. tuberculosis FBA, fluorescence read-out | inhibition, % at 1 µM | AID 588726, 2011 | 2.3% of 360,000 active; in the data active = inhibition above about 27%;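 note: 0% = vehicle and 100% = reference inhibitor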
GDH-TPI inh = GDH-TPI coupling enzyme inhibitors, primary screen, artefact control for M. tuberculosis FBA inhibitor project, biochemical, absorbance, full deck; GDH-TPI coupled enzyme counterscreen, NADH absorbance; inhibition, % at 4.8 µM; 1.2% of 360,000 active; AID 588335, 2011;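 note: 0% = DMSO wells and 100% = wells lacking the enzyme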
CCHF vOTU inh = CCHFV vOTU protease inhibitors, primary screen, biochemical, Pep-AMC substrate, fluorescence. inhibition, % at 11.5 µM. 0.55% of 370,000 active. AID 651958, 2012; note: 0% = vehicle wells with enzyme and 100% = no enzyme wells
RecA splice inh = Mtb RecA intein splicing inhibitors, primary screen, biochemical, fluorescence, HTS | inhibition, % (test concentration not listed) | cell-free RecA intein splicing | AID 2221, 2009 | Protein RecA (Mycobacterium tuberculosis (strain ATCC 25618 / H37Rv)), P9WHJ3 | 0.75% of 290,000 active; in the data active = inhibition above about 30%;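 note: 0% = vehicle wells and 100% = reference inhibitor control wells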
Target sequence (P9WHJ3 whole entry, looked up, canonical isoform): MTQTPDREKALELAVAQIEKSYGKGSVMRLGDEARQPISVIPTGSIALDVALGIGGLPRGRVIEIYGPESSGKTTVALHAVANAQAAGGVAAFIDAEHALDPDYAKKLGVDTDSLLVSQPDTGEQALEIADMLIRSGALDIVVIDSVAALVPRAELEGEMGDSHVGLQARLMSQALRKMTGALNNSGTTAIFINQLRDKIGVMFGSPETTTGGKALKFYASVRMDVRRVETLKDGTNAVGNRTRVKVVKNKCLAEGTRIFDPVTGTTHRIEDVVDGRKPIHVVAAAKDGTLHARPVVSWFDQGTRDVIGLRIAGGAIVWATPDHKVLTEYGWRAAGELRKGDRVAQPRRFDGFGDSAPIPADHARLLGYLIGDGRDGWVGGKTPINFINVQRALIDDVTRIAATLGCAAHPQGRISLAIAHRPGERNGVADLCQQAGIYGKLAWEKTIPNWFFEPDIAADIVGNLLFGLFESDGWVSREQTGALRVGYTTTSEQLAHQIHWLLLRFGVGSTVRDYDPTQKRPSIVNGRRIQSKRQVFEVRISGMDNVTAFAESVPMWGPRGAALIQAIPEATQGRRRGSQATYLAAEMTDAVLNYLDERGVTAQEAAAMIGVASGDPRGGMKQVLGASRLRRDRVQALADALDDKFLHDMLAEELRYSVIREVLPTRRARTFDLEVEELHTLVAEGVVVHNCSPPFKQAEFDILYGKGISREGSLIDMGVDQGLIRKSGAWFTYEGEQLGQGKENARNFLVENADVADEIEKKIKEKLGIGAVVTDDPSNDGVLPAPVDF
* hit, by the source's call; x = not tested or not shown; + = active, no number. Shown are actives, neighbours in structure and some others; about 4.2% of the full set was active somewhere. Cut-off read from the data, not from the text of the source, unless noted: active = inhibition above about 30%; inactive = the rest.

SMILES	FBA Mtb inh	GDH-TPI inh	CCHF vOTU inh	RecA splice inh
CCOC(=O)c1ccc(N2C(=O)c3n[nH]c(-c4ccco4)c3C2c2ccc([N+](=O)[O-])cc2)cc1 (centres undefined)	-1.2	14.2	16.3	31.9*
O=C(Nc1ccc2nc(-c3ccccc3)oc2c1)c1ccco1	2.8	54.5*	-0.7	-2.1
Cc1c(NC(=S)N/N=C/C=C/c2ccccc2)c(=O)n(-c2ccccc2)n1C	-0.1	61.8*	21.0	-1.8
O=C(CCl)NC1CCCCN(Cc2ccc(OC(F)(F)F)cc2)C1=O (centres undefined)	x	x	-2.6	x
COc1cc(/C=N/NC(=O)c2ccc3c(c2)OCO3)ccc1O	0.6	34.7*	16.9	-1.7
CCOC(=O)c1sc(-c2cccs2)nc1C	11.7	16.8	6.8	0.2
CCOC(=O)CN1N=C(/C=C/c2ccccc2)CCC1=O	4.8	17.1	4.6	2.1
CCOc1ccc(NC(=O)C(=O)NCCN2CCN(S(=O)(=O)c3ccccc3)CC2)cc1	2.0	1.5	21.6	2.8
CNC(=O)N(O)C1N(/N=C/c2ccc(SC)cc2)C(=S)SC1(C)C (centres undefined)	0.1	35.6*	-8.9	-14.9
CN(C)S(=O)(=O)c1cccc(NC(=S)N/N=C/c2ccco2)c1	4.4	52.0*	2.4	-0.4
COc1ccc(C(CNC(=O)c2ccc3c(c2)OCCO3)N(C)C)cc1 (centres undefined)	0.5	0.4	3.6	-1.1
CCN(C(=O)CN1C(=O)S/C(=C\c2cccc(Cl)c2)C1=O)C1CCS(=O)(=O)C1 (centres undefined)	-3.3	23.5	-7.4	9.0
N#Cc1cnn2c(C(F)(F)F)cc(-c3ccccc3)nc12	7.2	15.4	10.1	1.3
CC(C)C(NC(=O)CN1C(=O)c2cccc3cccc1c23)C(C)C	1.8	35.7*	-5.2	-17.5
O=C(NCCCN1CCCC1=O)c1cc(-c2ccc3c(c2)OCO3)nc2ccccc12	6.5	34.1*	0.3	0.8
C/C=C\C=C\C(=O)Nc1cccc(C2=NOC3(C2)C[C@@H](C(N)=O)N(C(=O)C(c2ccccc2)c2ccccc2)C3)c1 (some centres undefined)	2.2	11.7	2.2	13.8
CC(C)C(=O)Nc1ccccc1C(=O)N/N=C/c1ccc([N+](=O)[O-])cc1	-0.4	34.5*	3.5	-0.4
COC(=O)[C@H](CC(C)C)N(Cc1cn(Cc2ccc(C)cc2)nn1)S(=O)(=O)c1ccccc1Br	x	x	12.7	x
CCOc1ccc2[nH]c(C(=O)N/N=C/c3ccc(OC)cc3)cc2c1	6.7	55.0*	-3.9	-3.0
CC(C)CN1C=C2C(=O)C(C)(OC(=O)C3CCCC3)C(=O)C=C2C=C1c1ccsc1 (centres undefined)	-2.4	13.4	4.1	10.1
N#C/C(=C\c1cn(-c2ccccc2)nc1-c1cccnc1)c1nnc2n1CCCCC2	3.2	38.8*	-1.7	2.7
Cc1[nH]c2ccccc2c1/C=N/n1cnnc1	1.1	23.7	3.4	-0.2
CC(C)CN(Cc1c(O)ccc2c3c(c(=O)oc12)CCC3)CC(C)C	+	8.8	-242.9	-11.4
Cc1ccc(N(C)c2nc(N)nc(N)c2N=O)cc1	x	x	60.7*	x
FC(F)(F)c1cc(C(F)(F)F)c2ccc(Oc3ccccc3)nc2n1	-1.8	17.2	3.5	1.4
SMILES	FBA Mtb inh	GDH-TPI inh	CCHF vOTU inh	RecA splice inh
Cc1cc(C)n2nc3nc(N4CCCCC4)nc(-c4ccco4)c3c2n1	37.5*	15.5	x	-11.5
COc1cc2c(C#N)c(N3CCCCC3)nc(N)c2c(N)n1	4.4	18.8	-15.9	-6.4
COc1ccccc1-c1cc(C(=O)N/N=C/c2ccc(C)s2)c2ccccc2n1	-1.2	36.8*	13.4	2.3
COc1cccc(C(=O)NNS(=O)(=O)c2ccc(C)cc2)c1	-2.4	16.9	4.0	-1.5
O=C(CC(=O)c1ccccc1)c1ccccc1	5.7	23.8	-5.9	x
Cc1nn(-c2ccccc2)c(Cl)c1/C=C(/CC(=O)O)c1nc2ccccc2s1	-0.7	24.7	18.7	x
O=C(Nc1nccs1)c1ccc(-c2ccc(Cl)cc2)o1	1.0	54.3*	10.7	-0.8
COc1ccc(C2CC(c3ccc(C)cc3)=NN2C(=O)CCC(=O)O)cc1OC (centres undefined)	-0.1	5.1	-12.0	-2.6
CCOc1ccccc1NC(=O)c1cc(=O)[nH]c2ccc(S(=O)(=O)N3CCOCC3)cc12	0.1	9.7	-0.5	x
Oc1ccc(Br)cc1CNc1cccc2cccnc12	0.6	6.5	17.8	20.6
COC(=O)N/N=C\C=C\c1ccc2c(c1)OCO2	2.6	44.1*	13.5	-2.4
CN(C)/C=C1\N=C(c2ccc(Cl)cc2Cl)OC1=O	-2.4	20.4	13.7	-1.4
CCOc1c(OC(C)=O)ccc(/C=C/c2ccc3cccc(OC(C)=O)c3n2)c1[N+](=O)[O-]	0.5	13.8	x	7.8
Cc1ccc(S[C@@H](CCN2CC[C@H](C)CCC2=O)c2ccccc2)cc1	2.7	2.7	7.8	30.3*
N#C/C(=C(/O)COc1ccccc1)c1nc2ccccc2s1	-0.2	28.7	-0.7	1.7
N#Cc1c(N)c(C(=O)c2ccc(Br)cc2)n2c1CCC2	0.7	31.1*	1.1	1.5
O=C(Nc1ccc(/C=C/c2nc3ccccc3o2)cc1)c1c(F)cccc1F	17.2	18.8	-6.6	0.2
Cc1c(/C=C(\CC(=O)O)c2nc3ccccc3s2)cc(C#N)n1C	9.6	42.6*	-3.0	-2.6
Cc1ccc(-c2nnc(SCC(=O)Nc3ccc(Oc4ccccc4)cc3)n2-c2ccc(Cl)cc2)cc1	x	x	2.4	x
COc1cc(/C=N/NC(N)=S)ccc1OCC(=O)N1CCOCC1	0.5	31.5*	-1.5	-7.1
CCOC(=O)C(=CNc1cc(C)ccc1C)C(=O)OCC	-2.3	34.3*	2.0	7.4
CC1Cc2ccccc2N1C(=O)c1cc2c(=O)n3ccccc3nc2n1C (centres undefined)	4.3	7.7	-7.8	-5.7
CC(=O)Oc1ccc2c3c(c(=O)oc2c1)CCCC3	194.9*	1.7	-253.3	3.2
CC(C)c1c(C(=O)N/N=C/c2ccc3c(c2)OCO3)nnn1-c1nonc1N	-0.1	9.2	1.3	-0.7
COc1ccc(-c2cc3ccc(OCC(N)=O)cc3oc2=O)cc1OC	2.0	31.9*	-11.6	-54.5
SMILES	FBA Mtb inh	GDH-TPI inh	CCHF vOTU inh	RecA splice inh
C=CCc1cc(OC)ccc1OCCN1CC(C)OC(C)C1 (centres undefined)	3.7	6.4	-3.7	x
CN1CCC[C@H]1CCNc1ccc2c(=O)c3ccccc3n(C)c2c1	187.3*	33.3*	-243.5	x
Cc1cc(=O)oc2c(CN3CCCC3)c(O)ccc12	+	19.3	-332.1	-59.1
Cc1ccc(-n2c(N)c(S(=O)(=O)c3ccccc3)c3nc4ccccc4nc32)cc1	33.1*	7.0	-40.5	0.8
O=C(CN1C(=O)S/C(=C\c2ccccc2)C1=O)NNC(=O)c1ccccc1O	0.6	31.1*	1.2	-2.9
CCOC(=O)Cc1c(Cl)c2ccccc2[nH]c1=O	1.0	5.0	1.4	-0.3
CCCCN(CC)CCNC(=O)CCC(=O)Nc1ccc2nc(N3CCN(C)CC3)cc(C)c2c1	137.5*	3.4	-243.3	-35.5
NC(=O)c1cccc(-c2ccnc3c2CC(C(=O)Nc2cccc(Oc4ccccc4)c2)O3)c1 (centres undefined)	-3.2	-7.1	x	x
